Experimental data taken from PMC7819943, “Rice protein-binding microarrays: a tool to detect cis-acting elements near promoter regions in rice”.
Over roughly 68,000 sequences, “fluorescence intensity (a.u.)” has its median near 9,100; the highest 2% begin near 16,000. The sample as a whole holds a higher share of the highest values than the screen did.

These sequences were tested against OsWRKY34 (Oryza sativa, UniProt Q0JBA9 1-250) (assay: protein-binding microarray (RPBM); PBS, 2% BSA, 51.3 ng/ul salmon testes DNA, 50 uM zinc acetate, 200 nM TF, 25 C, 1 h; high values mean tight binding). Conditions: protein: recombinant; tags: N-terminal polyhistidine and DsRed monomer fusion (pET32a); label: CyDye5-dUTP incorporated in the synthesized complementary strand; 3' TTTTT single-stranded linker to array surface; dsDNA, one strand shown.
Chain of OsWRKY34 (Q0JBA9 entry or part of it): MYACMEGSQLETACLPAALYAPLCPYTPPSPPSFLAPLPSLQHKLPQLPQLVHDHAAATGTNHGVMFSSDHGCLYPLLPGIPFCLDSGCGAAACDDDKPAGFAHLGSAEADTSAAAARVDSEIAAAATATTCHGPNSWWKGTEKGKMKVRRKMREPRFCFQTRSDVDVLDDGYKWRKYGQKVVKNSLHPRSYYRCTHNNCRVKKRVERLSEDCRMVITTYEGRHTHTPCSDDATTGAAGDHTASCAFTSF
In short: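 Using Ni–NTA, transcription factors fused N-terminally to polyhistidine and DsRed were purified after expression in E. coli BL21-CodonPlus. These were incubated at 200 nM with a blocked, double-stranded custom Agilent array for 1 h at 25 °C in a buffer containing 50 µM zinc acetate, and the array was washed. The binding signal is per-feature fluorescence intensity (arbitrary units) on an Axon 4000B scanner.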
For “CGTTGACTTTTTAGTACGTGTTTGACCATTCGTCTTATTCCGGAGTCACCTAGTGCAG”, the binding signal was 30200 fluorescence intensity (a.u.).
In the case of “ACATTGTTCTCTCTTTTACGGCCTTTTTTTTTTCTGAATTCGGAGTCACCTAGTGCAG”, the binding signal is reported as 17900 fluorescence intensity (a.u.).
For “GCCGCGCACGCCGTCATCTCTTTTTCGTTCCATACTTCTCCGGAGTCACCTAGTGCAG”, the binding signal was 10700 fluorescence intensity (a.u.).
For “CGCTGCTTCTGATCATCTCCCGTTCTTGCATTCTTCTTCTCGGAGTCACCTAGTGCAG”, the binding signal was 19400 fluorescence intensity (a.u.).
With “TCACCTGATCAAGTACGCGTTTTTGGCCCTCAAAAGTATTCGGAGTCACCTAGTGCAG” the binding signal was 8120 fluorescence intensity (a.u.).
“GATGATGATGATTTTGGTAGGAGATATGGATCGTGTTGGTCGGAGTCACCTAGTGCAG” was tested, and the binding signal was 11300 fluorescence intensity (a.u.).
“GATCGTTTCTATTCCTAATTCGTTTTCTTTATACTCCCTCCGGAGTCACCTAGTGCAG” was tested, and the binding signal was 11100 fluorescence intensity (a.u.).
“GGCGGGAGGCGCGGGCGGCGAGGTGCTCCTCTTCTCTCTCCGGAGTCACCTAGTGCAG” was tested, and the binding signal was 9060 fluorescence intensity (a.u.).
For “TTTTATTCAATATATGTATATAGGTATCTTTGGTTGTTTTCGGAGTCACCTAGTGCAG”, the binding signal was 8320 fluorescence intensity (a.u.).
For “ACCGTTGACTTTTTAGCACATGTTTGACCGCTCGTCTTATCGGAGTCACCTAGTGCAG”, the binding signal was 54800 fluorescence intensity (a.u.).
“AAGTTTTCGCGTCCAACTTTCATCGTTCGTCTTATTTGAACGGAGTCACCTAGTGCAG” was tested, and the binding signal was 10600 fluorescence intensity (a.u.).
In the case of “GAGAACCTAATTGTGAGGCTCCTAGTTACACGACAAATCACGGAGTCACCTAGTGCAG”, the binding signal is reported as 56300 fluorescence intensity (a.u.).
In the case of “CACGCGATGAAATCATCTGCGCATCCTGTACTTTCAATTTCGGAGTCACCTAGTGCAG”, the binding signal is reported as 8030 fluorescence intensity (a.u.).
For “TGTTTGCACTTCATTCCATTCCATTCCACCTCCACTGCTTCGGAGTCACCTAGTGCAG”, the binding signal was 8390 fluorescence intensity (a.u.).
In the case of “TGTTCTTTTTTTTTACACGCGTTTTTTTTACATTGTCGTTCGGAGTCACCTAGTGCAG”, the binding signal is reported as 18400 fluorescence intensity (a.u.).
“CCTGCCGTTTTCTTTTTCTTTTTCTTTCCTTTTCCTTTTTCGGAGTCACCTAGTGCAG” was tested, and the binding signal was 17000 fluorescence intensity (a.u.).
For “GTGGGATTCGCCTGCTTGCTTGCTGGGGCCTTGGGAAATGCGGAGTCACCTAGTGCAG”, the binding signal was 8230 fluorescence intensity (a.u.).
In the case of “ACATTTTGACTTTTGCCAAAGTCAAACTGCTTTAAGTTTGCGGAGTCACCTAGTGCAG”, the binding signal is reported as 11900 fluorescence intensity (a.u.).
For “GGAGTATATAAATATATATATTAAATACAACTCTAGACTACGGAGTCACCTAGTGCAG”, the binding signal was 26700 fluorescence intensity (a.u.).
In the case of “CCATTCCTCTGTTTACCTCTGCTCTGTATACATACTCCGGCGGAGTCACCTAGTGCAG”, the binding signal is reported as 9220 fluorescence intensity (a.u.).
In the case of “GTTGGGGTGGAGGGCTGCTCCAGGTGAGAGGGCTGGGCATCGGAGTCACCTAGTGCAG”, the binding signal is reported as 9900 fluorescence intensity (a.u.).
“TTTTGCAAAGCATTCCTCGCGCTTTCAGCTAATTACGCATCGGAGTCACCTAGTGCAG” was tested, and the binding signal was 8500 fluorescence intensity (a.u.).
With “TGCCTGGCACCGTCCCCATCGCCGGCCGCCTCCGCCTCCGCGGAGTCACCTAGTGCAG” the binding signal was 11300 fluorescence intensity (a.u.).
With “GCAGCTCTACTGTTTTCCGCTTCCATCTTCTTCCTTTCTTCGGAGTCACCTAGTGCAG” the binding signal was 16700 fluorescence intensity (a.u.).
“TTTGTGTATTATTTGTATTGTGTTTGTGAATTCAATAAATCGGAGTCACCTAGTGCAG” was tested, and the binding signal was 8800 fluorescence intensity (a.u.).
In the case of “CATTGACTTTTTTAAACATGTTTGACTGTTCGTCTTATTCCGGAGTCACCTAGTGCAG”, the binding signal is reported as 11500 fluorescence intensity (a.u.).
With “TTGACTTTTTAGCACATGTTTGACCGTTCGTCTTATTCAACGGAGTCACCTAGTGCAG” the binding signal was 8480 fluorescence intensity (a.u.).
For “CGTTGACTTTTCTAAACATGTTTGACCGTTCGTCTTATTCCGGAGTCACCTAGTGCAG”, the binding signal was 28400 fluorescence intensity (a.u.).
With “GTTGACTTTTTTAAACATGTTGGACCGTTCGTCTTATTCACGGAGTCACCTAGTGCAG” the binding signal was 9150 fluorescence intensity (a.u.).
In the case of “TTCTTTTTATATTTTCTTTTGTTGGTTTTTTTCGTCTCAACGGAGTCACCTAGTGCAG”, the binding signal is reported as 13200 fluorescence intensity (a.u.).
“GGTTTTTTCGGTTTTCGGTTGTCAGTTCGGTTTCTGTTTTCGGAGTCACCTAGTGCAG” was tested, and the binding signal was 15400 fluorescence intensity (a.u.).
For “GCACCTCTTTCCTATCACGCGTCACCTTGCTCCATTGTCGCGGAGTCACCTAGTGCAG”, the binding signal was 19000 fluorescence intensity (a.u.).
“GACTTTTTAGCACATGTTTGACCGTTCGTCTTATTCAAAACGGAGTCACCTAGTGCAG” was tested, and the binding signal was 10800 fluorescence intensity (a.u.).
“TGACTTTTTAGCATATGTTTGACCGCTCGTCTTATTCAAACGGAGTCACCTAGTGCAG” was tested, and the binding signal was 8220 fluorescence intensity (a.u.).
In the case of “CAGATCGACTCGACTCGACCAGGTTCTCTCGTTTTTACTCCGGAGTCACCTAGTGCAG”, the binding signal is reported as 9940 fluorescence intensity (a.u.).
For “CTCTCTCTCTGCTGCTGCTCTCTAATCAGTAACCAGTAGTCGGAGTCACCTAGTGCAG”, the binding signal was 9580 fluorescence intensity (a.u.).
For “TTGTTTATTTAAGGTGTGATTGTATTTGGATCATGTTTTGCGGAGTCACCTAGTGCAG”, the binding signal was 8980 fluorescence intensity (a.u.).
For “GGGGTATAATTTGTGTCTTAGCTGATAGAATGTGCAGTTGCGGAGTCACCTAGTGCAG”, the binding signal was 9980 fluorescence intensity (a.u.).
In the case of “AAGGACCCAGCTGTTCGCCACGTGTGCGTGTTGACTTCCACGGAGTCACCTAGTGCAG”, the binding signal is reported as 9780 fluorescence intensity (a.u.).
With “ATAGTACGAATGGTTAGCCCAAAAGTCAGTGTCTTCATTCCGGAGTCACCTAGTGCAG” the binding signal was 10300 fluorescence intensity (a.u.).
In the case of “CACTGCTTCTCACCCAACTCGCGCGCGCCATTCCTTGCCTCGGAGTCACCTAGTGCAG”, the binding signal is reported as 11600 fluorescence intensity (a.u.).
“TCTATATTGCTATTTTCATTTTAAAACTATTTCTTGCCACCGGAGTCACCTAGTGCAG” was tested, and the binding signal was 10300 fluorescence intensity (a.u.).
